Results filed as inconclusive are left out. Calls of active or inactive are those of the source. Unless noted, calls follow the shape of the dose curve; as a rule, active = well fitted curve in the direction sought with a large enough effect; inconclusive = small, poorly fitted or top-dose-only effect, or another doubt; inactive = no such curve, though single readings can be large; an effect the other way counts as inactive or inconclusive.
How the values were obtained:
[1] = Viability counterscreen for antagonist of constitutive androstane receptor (CAR) against the NCATS DSHEA and TCM libraries (AID 1794837);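 also: compound exposure lasted 24 h before viability reading; 0% is about no effect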
How it was run: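 Cells: HepG2 line carrying CYP2B6 reporter and hCAR, seeded and attached 5 h. Then pin-transferred test substances plus agonist CITCO at 48 uM final; 24 h incubation; fluorogenic viability reagent, 1 h.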

[2] = Viability counterscreen for agonist of constitutive androstane receptor (CAR) against the NCATS DSHEA and TCM libraries (AID 1794838);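 also: HepG2 cells with CYP2B6 reporter and hCAR plus 0.75 µM PK11195 antagonist; 0% is about no effect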
How it was run: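 Cell health was measured as CellTiter-Fluor signal in HepG2-CYP2B6-hCAR cells treated for 24 h with substances alongside the hCAR antagonist PK11195 (0.75 uM final).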

[3] = biological target: Nuclear receptor subfamily 1 group I member 3 (Homo sapiens) (UniProt Q14994); experiment: Primary qHTS for agonist of constitutive androstane receptor (CAR) against the NCATS DSHEA and TCM libraries (AID 1794839);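 also: HepG2 cells expressing human CAR with a CYP2B6 reporter plus PK11195 antagonist; 0% is about no effect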
How it was run: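 qHTS, agonist mode: HepG2-CYP2B6-hCAR, 2,500 cells/well, 5 h attach; cpds + PK11195 0.75 µM final; 24 h, 37 °C, 5% CO2. Readouts: CellTiter-Fluor (405/540 nm), then ONE-Glo luminescence.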

[4] = HepG2 viability counterscreen (readout 1: protease activity) against the NCATS DSHEA and TCM libraries (AID 1794841);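 also: cells exposed to compounds for about 24 h before the protease read; 0% is about no effect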
How it was run: (§1)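 Same wells read twice: first fluorescence from cleaved GF-AFC substrate (25 uM final, 30 min, 37C) for live-cell protease, then CellTiter-Glo luminescence after 30 min at room temperature for ATP. HepG2 cells were exposed ~24 h to substances.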

[5] = biological target: Cytochrome P450 3A4 (Homo sapiens) (UniProt P08684); experiment: qHTS for inhibitors of CYP3A4 against the NCATS DSHEA and TCM libraries (AID 1919971); also: potency is read from the fitted curve at half-maximal effect
How it was run: (§2)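 Luminescent P450-Glo format: compounds preincubated 15 min with enzyme and luciferin substrate, reaction run 30-45 min after NADPH regeneration solution. Intraplate controls: ketoconazole for CYP3A4 and CYP2C19, sulfaphenazole for CYP2C9.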

[6] = biological target: Cytochrome P450 2D6 (Homo sapiens) (UniProt P10635); experiment: qHTS for inhibitors of CYP2D6 against the NCATS DSHEA and TCM libraries (AID 1919972); also: potency is read from the fitted curve at half-maximal effect
How it was run: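 Luminescent P450-Glo read-out of CYP2D6 turnover of a luciferin substrate after NADPH-driven reaction of 30-45 min at room temperature. Compounds were first preincubated 15 min with enzyme at titrated concentrations; quinidine was the intraplate control.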

[7] = biological target: Cytochrome P450 2C19 (Homo sapiens) (UniProt P33261); experiment: qHTS for inhibitors of CYP2C19 against the NCATS DSHEA and TCM libraries (AID 1919974);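 also: luminescence from luciferin released by CYP2C19 oxidation of a pro-luciferin substrate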; also: potency is read from the fitted curve at half-maximal effect
How it was run: as §2

[8] = KB-3-1 P-gp reporter qHTS against the NCATS DSHEA and TCM libraries (AID 1919975); also: 0% is about no effect
How it was run: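 KB-3-1 parental line, 1536-well qHTS: cells seeded, ~4 h attachment, pintool compound addition, ~72 h at 37C, then CellTiter-Glo, 30 min RT, luminescence. Concentration-response format.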

[9] = qHTS Counterscreen for compound interference against the NCATS DSHEA and TCM libraries (AID 1919978); settings: firefly luciferase detection reagent interference, luminescence;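 also: compounds preincubated with 1 µM D-luciferin or buffer before detection reagent; % of control where 0% means no effect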
How it was run: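 Compounds, titrated from 19.5 nM to 39.8 uM final, were pinned onto 1 uM D-luciferin or plain 100 mM potassium phosphate. After 15 min at room temperature, luciferin detection reagent was added for 30 min before the luminescence read.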

[10] = biological target: Nuclear receptor subfamily 1 group I member 2 (Homo sapiens) (UniProt O75469); experiment: Dual reporter qHTS for agonist of Pregnane X Receptor (hPXR) against the NCATS DSHEA and TCM libraries: Luminescence readout (AID 1920059); also: potency is read from the fitted curve at half-maximal effect
How it was run: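 hPXR-LucHepG2 cells in phenol red-free DMEM with 5% charcoal-stripped FBS, 2000 cells/well, attached 5 h, then exposed 24 h at 37C to compounds; rifampicin as positive agonist control (2.8 nM–92 uM). Luciferase luminescence read.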

[11] = biological target: Nuclear receptor subfamily 1 group I member 2 (Homo sapiens) (UniProt O75469); experiment: Dual reporter qHTS for antagonist of Pregnane X Receptor (hPXR) against the NCATS DSHEA and TCM libraries: Luminescence Readout (AID 1920060); also: 0% is about no effect
How it was run: (§3)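 Rifampicin-stimulated (2 uM final) hPXR-luciferase HepG2 cells were treated for 24 h with DSNP/TCM substances. Viability came from CellTiter-Fluor fluorescence, reporter activity from ONE-Glo luminescence.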

[12] = Dual reporter qHTS for antagonist of Pregnane X Receptor (hPXR) against the NCATS DSHEA and TCM libraries: Fluorescence Readout (AID 1920061); also: 0% is about no effect
How it was run: as §3

[13] = Dual reporter qHTS for agonist of Pregnane X Receptor (hPXR) against the NCATS DSHEA and TCM libraries: Fluorescence readout (AID 1920058); also: 0% is about no effect
How it was run: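 hPXR-Luc HepG2 cells, 2000/well in charcoal-stripped serum, attached 5 h, dosed for ~24 h at 37 °C. Fluorescence read is CellTiter-Fluor viability (Ex/Em 405/540 nm); rifampicin positive, tetraoctyl ammonium bromide (92 µM) cytotoxicity controls.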

[14] = biological target: Mitogen-activated protein kinase 10 (Mus musculus) (UniProt Q61831); experiment: JNK3 AlphaScreen Assay (AID 530; active = well fitted curve in either direction with a large enough effect, not every such curve was filed as active;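 also: kinase came from lysate of stimulated human HepG2 cells; signal reports phosphorylation of biotinylated GST-cJun 1-79 at Ser73 with 10 µM ATP; series mostly up to about 57 µM; % is scaled to controls: 0 for no effect and ±100 for the full control effect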)
How it was run: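 Inhibitors reduce antibody binding to phosphorylated biotin-cJun, lowering AlphaScreen luminescence. Lysates from HepG2 cells pre-activated by IL-1beta plus TNF-alpha supplied JNK3; compounds were titrated.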

[15] = HepG2 viability counterscreen (readout 2: ATP content) against the NCATS DSHEA and TCM libraries (AID 1794840); also: 0% is about no effect
How it was run: as §1

Sequence of Nuclear receptor subfamily 1 group I member 2 (Homo sapiens) (O75469 whole entry, looked up): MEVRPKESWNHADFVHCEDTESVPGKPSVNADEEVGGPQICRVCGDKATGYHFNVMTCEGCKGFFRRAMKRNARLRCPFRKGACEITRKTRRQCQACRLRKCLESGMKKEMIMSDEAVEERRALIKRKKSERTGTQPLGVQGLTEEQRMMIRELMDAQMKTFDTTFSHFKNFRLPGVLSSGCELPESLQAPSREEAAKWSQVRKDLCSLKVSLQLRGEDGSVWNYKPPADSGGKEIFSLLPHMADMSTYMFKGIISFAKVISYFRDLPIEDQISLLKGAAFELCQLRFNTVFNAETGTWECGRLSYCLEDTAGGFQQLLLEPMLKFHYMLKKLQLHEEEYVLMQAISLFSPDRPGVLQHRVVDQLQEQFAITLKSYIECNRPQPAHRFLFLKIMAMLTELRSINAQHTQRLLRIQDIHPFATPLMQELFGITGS
Sequence of Cytochrome P450 2C19 (Homo sapiens) (P33261 whole entry, looked up): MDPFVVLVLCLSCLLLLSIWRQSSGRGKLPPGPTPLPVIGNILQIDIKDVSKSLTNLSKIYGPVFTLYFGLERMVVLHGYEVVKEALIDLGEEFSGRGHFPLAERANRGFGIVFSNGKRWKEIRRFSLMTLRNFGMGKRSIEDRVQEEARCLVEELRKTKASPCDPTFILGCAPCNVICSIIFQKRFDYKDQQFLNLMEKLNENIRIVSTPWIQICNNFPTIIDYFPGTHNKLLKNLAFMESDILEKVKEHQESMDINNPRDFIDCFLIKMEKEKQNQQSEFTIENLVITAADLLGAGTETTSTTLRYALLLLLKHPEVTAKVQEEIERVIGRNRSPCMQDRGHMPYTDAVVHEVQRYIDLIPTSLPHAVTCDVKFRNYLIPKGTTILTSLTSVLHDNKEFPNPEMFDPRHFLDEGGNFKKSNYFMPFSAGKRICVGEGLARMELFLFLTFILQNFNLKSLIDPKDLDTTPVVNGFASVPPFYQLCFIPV
Sequence of Cytochrome P450 3A4 (Homo sapiens) (P08684 whole entry, looked up): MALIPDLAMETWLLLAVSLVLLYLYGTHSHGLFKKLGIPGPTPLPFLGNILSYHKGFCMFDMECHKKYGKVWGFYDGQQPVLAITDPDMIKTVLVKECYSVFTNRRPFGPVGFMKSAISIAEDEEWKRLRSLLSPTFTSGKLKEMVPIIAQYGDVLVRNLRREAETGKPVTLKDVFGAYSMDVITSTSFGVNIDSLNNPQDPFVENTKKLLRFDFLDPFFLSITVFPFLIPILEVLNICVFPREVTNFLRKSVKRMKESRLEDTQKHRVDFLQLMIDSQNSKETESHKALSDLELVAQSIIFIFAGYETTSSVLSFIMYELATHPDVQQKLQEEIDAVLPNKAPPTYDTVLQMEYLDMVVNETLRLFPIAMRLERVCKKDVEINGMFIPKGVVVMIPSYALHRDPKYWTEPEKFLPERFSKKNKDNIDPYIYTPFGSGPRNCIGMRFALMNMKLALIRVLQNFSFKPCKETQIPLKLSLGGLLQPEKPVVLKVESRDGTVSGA
Sequence of Cytochrome P450 2D6 (Homo sapiens) (P10635 whole entry, looked up): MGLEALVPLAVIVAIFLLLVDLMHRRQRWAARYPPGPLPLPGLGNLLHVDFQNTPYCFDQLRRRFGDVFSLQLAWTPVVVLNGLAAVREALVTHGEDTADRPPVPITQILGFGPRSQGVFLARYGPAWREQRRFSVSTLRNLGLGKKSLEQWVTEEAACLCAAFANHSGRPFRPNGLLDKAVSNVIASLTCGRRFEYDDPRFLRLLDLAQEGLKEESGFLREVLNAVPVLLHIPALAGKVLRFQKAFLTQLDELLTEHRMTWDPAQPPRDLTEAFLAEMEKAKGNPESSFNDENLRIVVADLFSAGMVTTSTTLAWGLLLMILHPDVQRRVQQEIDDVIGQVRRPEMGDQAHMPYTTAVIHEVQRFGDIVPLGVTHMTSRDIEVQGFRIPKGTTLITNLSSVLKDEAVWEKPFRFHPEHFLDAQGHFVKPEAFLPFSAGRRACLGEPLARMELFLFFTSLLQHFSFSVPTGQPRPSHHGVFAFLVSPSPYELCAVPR
Sequence of Nuclear receptor subfamily 1 group I member 3 (Homo sapiens) (Q14994 whole entry, looked up): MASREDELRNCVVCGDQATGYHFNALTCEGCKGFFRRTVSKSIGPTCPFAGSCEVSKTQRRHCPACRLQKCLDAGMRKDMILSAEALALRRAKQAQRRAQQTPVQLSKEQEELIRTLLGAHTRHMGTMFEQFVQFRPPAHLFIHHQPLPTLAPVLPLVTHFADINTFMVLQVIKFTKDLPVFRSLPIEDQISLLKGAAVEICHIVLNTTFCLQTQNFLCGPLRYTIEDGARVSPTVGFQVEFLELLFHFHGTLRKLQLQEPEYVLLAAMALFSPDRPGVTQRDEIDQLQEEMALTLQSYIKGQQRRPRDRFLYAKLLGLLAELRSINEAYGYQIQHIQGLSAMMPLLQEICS

CCCCCC(=O)CC
inactive: outcome [1] | outcome [2] | Potency [3] | outcome [4] | Potency [5] | Potency [6] | Potency [7] | outcome [8] | max response [9] -3.61% | Potency [10] | outcome [11] | outcome [12]

Cc1ccc(O)c(O)c1
active: Potency [10] 50.1 µM
inactive: outcome [2] | outcome [4] | Potency [5] | Potency [6] | Potency [7] | outcome [8] | outcome [13] | outcome [11]

CC(C)(O)[C@@H]1CC[C@](C)([C@H]2[C@@H](O)C[C@@]3(C)[C@@H]4C[C@H](O)[C@H]5C(C)(C)[C@@H](O[C@@H]6OC[C@@H](O)[C@H](O)[C@H]6O[C@@H]6O[C@H](CO)[C@@H](O)[C@H](O)[C@H]6O)CC[C@@]56C[C@@]46CC[C@]23C)O1
inactive: outcome [1] | outcome [2] | outcome [4] | Potency [5] | Potency [6] | outcome [8] | max response [9] 4.11% | outcome [13] | Potency [10] | outcome [11] | outcome [12]

C=C(C)C(CC=C(C)C)CC12CC(CC=C(C)C)C(C)(C)C(CC=C(C)C)(C(=O)/C(=C(\O)c3ccc(O)c(O)c3)C1=O)C2=O (centres undefined)
inactive: outcome [1] | outcome [2] | Potency [3] | outcome [4] | outcome [11] | outcome [12]
active: Potency [5] 14.1 µM | Potency [6] 28.2 µM | Potency [7] 25.1 µM

CCCCCCCC/C=C\CCCCCCCCCCCCCC(=O)O
inactive: outcome [1] | outcome [2] | Potency [3] | outcome [4] | Potency [6] | Potency [7] | outcome [8] | outcome [13] | Potency [10] | outcome [11] | outcome [12]

CC1=C2[C@H](/C=C(\C)C(=O)O)CC[C@@H](C)[C@H]2CC1
inactive: Potency [14] | outcome [1] | outcome [2] | outcome [4] | Potency [5] | Potency [6] | outcome [8] | max response [9] 1.69% | outcome [13] | Potency [10] | outcome [11] | outcome [12]

CCCCCCCC/C=C/CCCCCCCCCC(=O)O
inactive: outcome [1] | outcome [2] | Potency [3] | Potency [6] | Potency [7] | outcome [8] | Potency [10] | outcome [11] | outcome [12]

C[C@@H]1CC[C@]2(C)CC[C@]3(C)C(=CC(=O)C4[C@@]5(C)CC[C@@H](O)[C@](C)(C(=O)O)C5CC[C@]43C)C2[C@H]1C (some centres undefined)
inactive: outcome [1] | outcome [2] | Potency [3] | outcome [4] | Potency [6] | outcome [8] | outcome [13] | Potency [10] | outcome [11] | outcome [12]

CC(=O)O[C@@H]1CC[C@@]2(C)[C@@H](CC[C@]3(C)[C@@H]2C(=O)C=C2[C@@H]4[C@@H](C)[C@H](C)CC[C@]4(C)CC[C@]23C)[C@@]1(C)C(=O)O
active: Potency [7] 3.55 µM
inactive: outcome [2] | outcome [15] | outcome [4] | Potency [6] | max response [9] -0.124% | outcome [13] | Potency [10] | outcome [12]

OCC1=C[C@@H](O)[C@@H]2C=CO[C@@H](OC3O[C@H](CO)[C@@H](O)[C@H](O)[C@H]3O)[C@H]12 (some centres undefined)
inactive: outcome [1] | outcome [2] | Potency [3] | outcome [4] | Potency [5] | Potency [6] | Potency [7] | outcome [8] | max response [9] 1.01% | Potency [10] | outcome [11] | outcome [12]

CCCCCCCCC/C=C/C(=O)CCc1ccc(O)c(OC)c1
active: Potency [5] 15.8 µM | Potency [7] 3.98 µM
inactive: outcome [1] | outcome [2] | outcome [4] | outcome [8] | max response [9] 4.66% | outcome [11] | outcome [12]

CC(C)=CCC[C@](C)(O[C@@H]1O[C@H](CO)[C@@H](O)[C@H](O)[C@H]1O)[C@H]1CC[C@]2(C)[C@@H]1[C@H](O)C[C@@H]1[C@@]3(C)CC[C@H](O)C(C)(C)[C@@H]3[C@@H](O[C@@H]3O[C@H](CO)[C@@H](O)[C@H](O)[C@H]3O)C[C@]12C
inactive: outcome [1] | outcome [2] | outcome [15] | Potency [5] | Potency [6] | Potency [7] | outcome [8] | outcome [13] | Potency [10] | outcome [11] | outcome [12]

Source: PubChem BioAssay (NCATS)
